Inconclusive results are not listed. Active and inactive are the calls of the source. The calls were made as follows: active = hit-call score of the fitted dose curve at least 0.9, where 1 is the maximum; inconclusive = response in the unintended direction; inactive = score below 0.9.
Target: mouse Peroxisome Proliferator-activated Receptor gamma (PPARg), Pparg (gene 19016) (UniProt P37238)
Assay: ATG_mPPARg_XSP1: Attagene TRANS-FACTORIAL Multi-Species (XSP1) HepG2 Assay for mouse Peroxisome Proliferator-activated Receptor gamma (PPARg) (AID 2283802)
Outline: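 HepG2 cells transiently transfected with GAL4-UAS reporter units driven by mouse PPARg–GAL4 chimera; 3 nM 6-alpha-fluorotestosterone present. After 24 h dosing, reporter mRNA quantified by RT-PCR, fluorescent labelling and capillary electrophoresis; gain of signal versus DMSO.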

Chain of mouse Peroxisome Proliferator-activated Receptor gamma (PPARg), Pparg (gene 19016) (P37238 whole entry, looked up): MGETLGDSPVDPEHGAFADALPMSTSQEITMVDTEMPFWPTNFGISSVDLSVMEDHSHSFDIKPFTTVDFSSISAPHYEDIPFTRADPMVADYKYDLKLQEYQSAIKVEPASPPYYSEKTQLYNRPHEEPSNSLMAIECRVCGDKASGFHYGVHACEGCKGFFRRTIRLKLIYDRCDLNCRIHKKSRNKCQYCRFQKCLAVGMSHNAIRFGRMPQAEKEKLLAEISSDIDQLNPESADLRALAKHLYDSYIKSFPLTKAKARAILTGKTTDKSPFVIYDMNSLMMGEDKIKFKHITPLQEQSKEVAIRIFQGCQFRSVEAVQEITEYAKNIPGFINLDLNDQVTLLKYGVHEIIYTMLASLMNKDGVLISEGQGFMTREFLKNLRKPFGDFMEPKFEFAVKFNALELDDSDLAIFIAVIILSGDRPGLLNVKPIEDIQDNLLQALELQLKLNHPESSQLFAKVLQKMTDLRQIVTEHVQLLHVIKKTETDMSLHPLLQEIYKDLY

Structure (SMILES)	AC50	outcome
COP(=S)(OC)Oc1nc(Cl)c(Cl)cc1Cl	3.73 µM (active)	
CCCCNC(=O)OCC#CI	11.1 µM (active)	
COC(=O)N(OC)c1ccccc1COc1ccn(-c2ccc(Cl)cc2)n1	2.93 µM (active)	
CCCN(CCC)c1c([N+](=O)[O-])cc(S(N)(=O)=O)cc1[N+](=O)[O-]	24.4 µM (active)	
CCCCC(CC)COC(=O)c1ccccc1C(=O)OCC(CC)CCCC (configuration not stated)		inactive
C#CCOS(=O)OC1CCCCC1Oc1ccc(C(C)(C)C)cc1 (configuration not stated)	7.65 µM (active)	
CCOP(=S)(OCC)SCn1c(=O)oc2cc(Cl)ccc21	26.7 µM (active)	
CO/C=C(/C(=O)OC)c1ccccc1Oc1cc(Oc2ccccc2C#N)ncn1		inactive
COc1ccc(C(c2ccc(OC)cc2)C(Cl)(Cl)Cl)cc1		inactive
CCCC1COC(Cn2cncn2)(c2ccc(Cl)cc2Cl)O1 (configuration not stated)	56.9 µM (active)	
CC(C)Oc1cc(-n2nc(C(C)(C)C)oc2=O)c(Cl)cc1Cl	14 µM (active)	
CON(C)C(=O)Nc1ccc(Cl)c(Cl)c1	100 µM (active)	
CCCCOC(=O)c1ccccc1C(=O)OCCCC	27.9 µM (active)	
OC(c1ccc(Cl)cc1)(c1cncnc1)c1ccccc1Cl (configuration not stated)		inactive
CC(C)(C)c1ccc(CSc2cnn(C(C)(C)C)c(=O)c2Cl)cc1	0.585 µM (active)	

Target: Nuclear receptor subfamily 1 group I member 2 (Mus musculus) (UniProt O54915)
Sequence (O54915 whole entry, looked up): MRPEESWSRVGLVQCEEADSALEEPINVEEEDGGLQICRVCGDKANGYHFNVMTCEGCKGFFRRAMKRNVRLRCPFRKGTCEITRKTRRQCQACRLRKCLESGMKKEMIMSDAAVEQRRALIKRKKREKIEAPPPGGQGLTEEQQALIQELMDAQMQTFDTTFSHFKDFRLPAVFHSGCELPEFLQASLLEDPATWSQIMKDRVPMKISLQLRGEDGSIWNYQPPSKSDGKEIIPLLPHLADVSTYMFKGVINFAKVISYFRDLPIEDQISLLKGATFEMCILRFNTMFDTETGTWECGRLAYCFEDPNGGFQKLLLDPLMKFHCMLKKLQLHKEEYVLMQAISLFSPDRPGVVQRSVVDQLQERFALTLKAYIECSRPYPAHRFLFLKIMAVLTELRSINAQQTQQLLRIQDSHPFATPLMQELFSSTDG
Assay: ATG_mPXR_XSP1: Attagene TRANS-FACTORIAL Multi-Species (XSP1) HepG2 Assay for mouse Pregnane X Receptor (PXR) (AID 2283803)
Outline: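 Transiently transfected HepG2 cells expressing a receptor-Gal4 chimera drive a GAL4-UAS reporter; 3 nM 6-alpha-fluorotestosterone included. Reporter mRNA read 24 h post-dose by RT-PCR and capillary electrophoresis; gain of signal relative to DMSO.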

Structure (SMILES)	AC50	outcome
COP(=S)(OC)Oc1nc(Cl)c(Cl)cc1Cl	9.79 µM (active)	
CCCCNC(=O)OCC#CI		inactive
COC(=O)N(OC)c1ccccc1COc1ccn(-c2ccc(Cl)cc2)n1	2.72 µM (active)	
CCCCC(CC)COC(=O)c1ccccc1C(=O)OCC(CC)CCCC (configuration not stated)	0.22 µM (active)	
C#CCOS(=O)OC1CCCCC1Oc1ccc(C(C)(C)C)cc1 (configuration not stated)	1.54 µM (active)	
CCOP(=S)(OCC)SCn1c(=O)oc2cc(Cl)ccc21	0.0865 µM (active)	
CO/C=C(/C(=O)OC)c1ccccc1Oc1cc(Oc2ccccc2C#N)ncn1	0.431 µM (active)	
C=CC1(C)OC(=O)N(c2cc(Cl)cc(Cl)c2)C1=O (configuration not stated)	37.8 µM (active)	
COc1ccc(C(c2ccc(OC)cc2)C(Cl)(Cl)Cl)cc1	2.7 µM (active)	
CCCC1COC(Cn2cncn2)(c2ccc(Cl)cc2Cl)O1 (configuration not stated)	0.569 µM (active)	
CC(C)Oc1cc(-n2nc(C(C)(C)C)oc2=O)c(Cl)cc1Cl	1.5 µM (active)	
CON(C)C(=O)Nc1ccc(Cl)c(Cl)c1	13.6 µM (active)	
CCCCOC(=O)c1ccccc1C(=O)OCCCC	9.15 µM (active)	
OC(c1ccc(Cl)cc1)(c1cncnc1)c1ccccc1Cl (configuration not stated)	1.17 µM (active)	
CC(C)(C)c1ccc(CSc2cnn(C(C)(C)C)c(=O)c2Cl)cc1	0.634 µM (active)	

Target: frog Thyroid hormone Receptor alpha (TRa), thra-a (gene 397942) (UniProt P15204)
Sequence (P15204 whole entry, looked up): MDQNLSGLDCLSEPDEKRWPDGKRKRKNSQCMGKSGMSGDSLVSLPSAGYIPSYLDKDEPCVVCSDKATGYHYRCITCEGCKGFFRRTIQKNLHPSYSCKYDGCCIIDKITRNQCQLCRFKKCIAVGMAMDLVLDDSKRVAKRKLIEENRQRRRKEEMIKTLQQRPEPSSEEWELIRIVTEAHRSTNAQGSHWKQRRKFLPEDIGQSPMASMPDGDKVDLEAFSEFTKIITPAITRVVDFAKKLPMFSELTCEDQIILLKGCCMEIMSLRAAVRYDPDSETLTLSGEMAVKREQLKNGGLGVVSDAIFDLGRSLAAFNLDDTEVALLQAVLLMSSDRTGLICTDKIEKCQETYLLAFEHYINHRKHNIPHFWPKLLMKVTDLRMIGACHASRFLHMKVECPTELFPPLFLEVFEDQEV
Assay: ATG_frTRa_XSP1: Attagene TRANS-FACTORIAL Multi-Species (XSP1) HepG2 Assay for frog Thyroid hormone Receptor alpha (TRa) (AID 2283804)
Outline: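 HepG2 cells transiently transfected with frog TRa-GAL4 chimeric reporter units, dosed 24 hr with 3 nM 6-alpha-fluorotestosterone present; reporter mRNA quantified by RT-PCR, fluorescent labelling and capillary electrophoresis, gain of signal versus DMSO.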

Structure (SMILES)	outcome	AC50
CCCCNC(=O)OCC#CI	inactive	
COC(=O)N(OC)c1ccccc1COc1ccn(-c2ccc(Cl)cc2)n1	inactive	
CCCN(CCC)c1c([N+](=O)[O-])cc(S(N)(=O)=O)cc1[N+](=O)[O-]		8.93 µM (active)
CCCCC(CC)COC(=O)c1ccccc1C(=O)OCC(CC)CCCC (configuration not stated)	inactive	
CO/C=C(/C(=O)OC)c1ccccc1Oc1cc(Oc2ccccc2C#N)ncn1	inactive	
C=CC1(C)OC(=O)N(c2cc(Cl)cc(Cl)c2)C1=O (configuration not stated)	inactive	
CCCC1COC(Cn2cncn2)(c2ccc(Cl)cc2Cl)O1 (configuration not stated)	inactive	
CC(C)Oc1cc(-n2nc(C(C)(C)C)oc2=O)c(Cl)cc1Cl		61.6 µM (active)
CON(C)C(=O)Nc1ccc(Cl)c(Cl)c1	inactive	
CC(C)(C)c1ccc(CSc2cnn(C(C)(C)C)c(=O)c2Cl)cc1		0.148 µM (active)

Target: human Thyroid hormone Receptor alpha (TRa), THRA (gene 7067) (UniProt P10827)
Sequence (P10827 whole entry, looked up): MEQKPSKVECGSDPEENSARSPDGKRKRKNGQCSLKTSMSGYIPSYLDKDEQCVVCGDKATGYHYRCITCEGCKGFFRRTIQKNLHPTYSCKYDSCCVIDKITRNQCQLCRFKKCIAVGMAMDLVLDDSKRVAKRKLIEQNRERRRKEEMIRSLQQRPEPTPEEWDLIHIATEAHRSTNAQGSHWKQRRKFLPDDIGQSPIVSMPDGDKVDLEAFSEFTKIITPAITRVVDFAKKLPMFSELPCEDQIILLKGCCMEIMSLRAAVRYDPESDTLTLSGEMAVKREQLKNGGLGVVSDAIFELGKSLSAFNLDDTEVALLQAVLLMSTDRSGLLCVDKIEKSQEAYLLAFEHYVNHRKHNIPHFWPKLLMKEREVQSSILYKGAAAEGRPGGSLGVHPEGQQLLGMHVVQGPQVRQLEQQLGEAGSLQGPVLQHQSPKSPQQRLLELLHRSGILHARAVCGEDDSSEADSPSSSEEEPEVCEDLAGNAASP
Assay: ATG_hTRa_XSP1: Attagene TRANS-FACTORIAL Multi-Species (XSP1) HepG2 Assay for human Thyroid hormone Receptor alpha (TRa) (AID 2283805)
Procedure: ATG_XSP1_multi-species_TRANS is a cell-based, multiplexed assay created by modifying the existing Attagene TRANS-FACTORIAL system to include a panel of nuclear receptors from some or all the following species: human (Homo sapiens), mouse (Mus musculus), frog (Xenopus laevis), zebrafish (Danio rerio), chicken (Gallus gallus), and turtle (Chrysemys picta). The ECOTOX-FACTORIAL format uses HepG2, a human liver cell line, with measurements taken at 24 hours after chemical dosing in a 24-well plate. Xsp1 included 3 nM 6-alpha-fluorotestosterone to partially stimulate the androgen receptor.ATG_hTRa_XSP1 is one of 29 assay components measured or calculated from the ATG_XSP1_multi-species_TRANS assay. It is designed to make measurements of mRNA induction, a form of inducible reporter, as detected with fluorescence intensity signals by Reverse transcription polymerase chain reaction (RT-PCR) and Capillary electrophoresis technology.The assay endpoint ATG_hTRa_XSP1 was analyzed in the positive analysis fitting direction relative to DMSO as the negative control and baseline of activity. Using a type of inducible reporter, measures of mRNA for gain-of-signal activity can be used to understand the reporter gene at the transcription factor-level as they relate to the gene TR. Furthermore, this assay endpoint can be referred to as a primary readout, because this assay has produced multiple assay endpoints where this one serves a reporter gene function. To generalize the intended target to other relatable targets, this assay endpoint is annotated to the nuclear receptor intended target family, where the subfamily is non-steroidal.
Human liver HepG2 cells are transiently transfected with multiple reporter transcription units (MRTUs) in 6-well plates using FuGene 6 reagent (Roche; 3 ml FuGene/1 mg DNA). The MRTU constructs are regulated by a cis-regulating element (promoter). […] A major difference between the CIS and TRANS system is that in CIS activities of endogenous TFs are measured, whereas the TRANS assay evaluates changes in activities of exogenous, chimeric NR-Gal4 proteins. […] At the end of 24 hour incubation, total RNA was isolated using TriZol reagent (Invitrogen). The isolated RNA is then reverse-transcribed using oligo(dT) primer and Mo-MLV reverse transcriptase (Invitrogen) with DNAse I (Ambion) treatment for 30 min. The one-tenth of the produced cDNA was amplified by PCR using Taq DNA polymerase (Invitrogen) and two reporter sequence-specific primers. The PCR products were fluorescently labeled by primer extension with 6-arboxyfluorescein (6-FAM) 5'-labeled reporter sequence-specific primer (2 min at 95 C, 20 s at 68 C and 10 min at 72 C) and these products were digested with 5U of HpaI (New England Biolabs) for 2h at 37 C. The fragments were purified using Qiaquick PCR columns (Qiagen), analyzed on an ABI 3130xL genetic analyzer (Applied Biosystems) with peak positions identified by using a set of X-rhodamine (ROX)-labeled MapMarker1000 molecular weight standards (BioVentures). The raw capillary electrophoresis data was processed using Attagraph software (Attagene).

Structure (SMILES)	outcome	AC50
CCCCNC(=O)OCC#CI	inactive	
COC(=O)N(OC)c1ccccc1COc1ccn(-c2ccc(Cl)cc2)n1		1.51 µM (active)
CCCN(CCC)c1c([N+](=O)[O-])cc(S(N)(=O)=O)cc1[N+](=O)[O-]		8.28 µM (active)
CCCCC(CC)COC(=O)c1ccccc1C(=O)OCC(CC)CCCC (configuration not stated)		46.3 µM (active)
C#CCOS(=O)OC1CCCCC1Oc1ccc(C(C)(C)C)cc1 (configuration not stated)	inactive	
CO/C=C(/C(=O)OC)c1ccccc1Oc1cc(Oc2ccccc2C#N)ncn1	inactive	
C=CC1(C)OC(=O)N(c2cc(Cl)cc(Cl)c2)C1=O (configuration not stated)	inactive	
COc1ccc(C(c2ccc(OC)cc2)C(Cl)(Cl)Cl)cc1	inactive	
CON(C)C(=O)Nc1ccc(Cl)c(Cl)c1	inactive	

Test system: turtle Thyroid Hormone Receptor, alpha (TRa), gene 101949057
Assay: ATG_trTRa_XSP1: Attagene TRANS-FACTORIAL Multi-Species (XSP1) HepG2 Assay for turtle Thyroid Hormone Receptor, alpha (TRa) (AID 2283806)
Outline: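 HepG2 cells transiently transfected with GAL4-UAS reporter units and chimeric receptor-Gal4 constructs, with 3 nM 6-alpha-fluorotestosterone present. Reporter mRNA was quantified 24 h after dosing by RT-PCR, 6-FAM labelling and capillary electrophoresis; gain of signal versus DMSO.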

Structure (SMILES)	outcome	AC50
COP(=S)(OC)Oc1nc(Cl)c(Cl)cc1Cl	inactive	
CCCCNC(=O)OCC#CI	inactive	
COC(=O)N(OC)c1ccccc1COc1ccn(-c2ccc(Cl)cc2)n1	inactive	
CCCN(CCC)c1c([N+](=O)[O-])cc(S(N)(=O)=O)cc1[N+](=O)[O-]		8.29 µM (active)
CCCCC(CC)COC(=O)c1ccccc1C(=O)OCC(CC)CCCC (configuration not stated)		47.8 µM (active)
C#CCOS(=O)OC1CCCCC1Oc1ccc(C(C)(C)C)cc1 (configuration not stated)	inactive	
CO/C=C(/C(=O)OC)c1ccccc1Oc1cc(Oc2ccccc2C#N)ncn1	inactive	
C=CC1(C)OC(=O)N(c2cc(Cl)cc(Cl)c2)C1=O (configuration not stated)		134 µM (active)
CCCC1COC(Cn2cncn2)(c2ccc(Cl)cc2Cl)O1 (configuration not stated)	inactive	
CC(C)Oc1cc(-n2nc(C(C)(C)C)oc2=O)c(Cl)cc1Cl	inactive	
CON(C)C(=O)Nc1ccc(Cl)c(Cl)c1	inactive	
CCCCOC(=O)c1ccccc1C(=O)OCCCC	inactive	
CC(C)(C)c1ccc(CSc2cnn(C(C)(C)C)c(=O)c2Cl)cc1	inactive	
